Laboratory results reported in the supplement of paper PMC10849652.
Of roughly 8,800 targets only a part is listed; those with a hit were picked by preference. About 0.5% of all pairs of compound and target were hits.

How the values were obtained:
Experiment in all cases: log2 fold change, soluble protein after heating vs DMSO (PISA); higher = thermal stabilisation; K562 lysate, 10 uM; active = over 0.2 and 3.5 SD of the protein, either way, in both replicates (recomputed)
[1] = compound: CN1CC[C@H](c2c(O)cc(O)c3c(=O)cc(-c4ccccc4Cl)oc23)[C@H](O)C1 [alvocidib]
Summary of the method: (§1)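 Pellets of K562 cells were dounce-homogenised in PBS pH 7.4 with 1 mM MgCl2, and the crude extract was held at 1 mg/mL protein for a 30 min treatment with 10 μM compound. Aliquots were heated for 3 min over 48°C-58°C and pooled before NP-40 was added to 0.5% at 4°C. The supernatant from 21,000xg for 90 min was quantified by TMTpro 16plex LC-MS/MS with channel sums equalised. Values are reported from duplicates as log-two fold change in thermal stability relative to solvent controls.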

[2] = compound: CN1CCc2c(c3ccccc3n2Cc2ccc(C(=O)NO)cc2)C1 [Tubastatin A]
Summary of the method: as §1

[3] = compound: CNC(=O)C1=CC=CC=C1NC2=NC(=NC=C2Cl)NC3=C(C=C(C=C3)N4CCOCC4)OC
Summary of the method: as §1

[4] = compound: CNC(=O)c1ccc(Nc2ncc(C(F)(F)F)c(NCc3nccnc3N(C)S(C)(=O)=O)n2)cc1 [defactinib]
Summary of the method: as §1

[5] = compound: CNc1nc(-c2ccc3c(N)n[nH]c3c2)cc(N2C[C@@H](C(=O)NC3CCCCC3)CC[C@H]2C)n1
Summary of the method: as §1

[6] = compound: COC(=O)N[C@@H](C)CNc1nccc(-c2cn(C(C)C)nc2-c2cc(Cl)cc(NS(C)(=O)=O)c2F)n1 [encorafenib]
Summary of the method: as §1

[7] = compound: COC(=O)[C@H](CCSC)NC(=O)C1=C(C=C(C=C1)NC[C@H](CS)N)C2=CC=CC=C2
Summary of the method: as §1

[8] = compound: COc1cc(Nc2ncc3c(n2)-c2ccc(Cl)cc2C(c2c(F)cccc2OC)=NC3)ccc1C(=O)O [alisertib]
Summary of the method: as §1

[9] = compound: COc1cc2nc(-c3cc(F)ccc3O)nc(N[C@@H]3CNC[C@H]3C(C)(C)O)c2cc1OC
Summary of the method: as §1

[10] = compound: COc1cc2ncnc(Nc3ccc(F)c(Cl)c3)c2cc1OCCCN1CCOCC1 [gefitinib]
Summary of the method: as §1

Measured: log2 fold change

CIAO2A (UniProt Q9H5X1)
inactive: [1] 0.034 | [2] 0.04 | [3] 0 | [4] -0.002 | [5] 0.109 | [6] 0.026 | [7] -0.052 | [8] 0.089 | [9] 0.009 | [10] 0.088

DNAH10 (UniProt Q8IVF4)
inactive: [1] -0.248 | [2] 0.056 | [3] -0.086 | [4] -0.074 | [5] 0.246 | [6] -0.04 | [7] -0.001 | [8] 0.027 | [9] 0.046 | [10] 0.043

DCP1A (UniProt Q9NPI6)
inactive: [1] -0.002 | [2] 0 | [3] 0.003 | [4] 0.033 | [5] 0 | [6] 0.006 | [7] -0.046 | [8] -0.074 | [9] 0.026 | [10] 0.022

CHMP4A isoform 2 (UniProt Q9BY43)
inactive: [1] -0.096 | [2] 0.048 | [3] -0.01 | [4] 0.007 | [5] 0.039 | [6] 0.026 | [7] -0.001 | [8] 0.028 | [9] 0.043 | [10] 0.041

DDA1 (UniProt Q9BW61)
inactive: [1] 0.024 | [2] -0.002 | [3] 0.015 | [4] -0.004 | [5] 0.031 | [6] 0.013 | [7] 0.021 | [8] -0.024 | [9] -0.003 | [10] -0.034

CTPS1 (UniProt P17812)
inactive: [1] 0.006 | [2] -0.101 | [3] -0.021 | [4] 0 | [5] -0.048 | [6] 0.016 | [7] 0.038 | [8] -0.019 | [9] -0.001 | [10] -0.015

CSPP1 (UniProt Q1MSJ5)
inactive: [1] -0.031 | [2] -0.03 | [3] -0.028 | [4] -0.086 | [5] 0.095 | [6] 0.119 | [7] -0.195 | [8] 0.027 | [9] 0.218 | [10] -0.054

DNAJC1 (UniProt Q96KC8)
Chain of UniProt Q96KC8 (Q96KC8 whole entry, looked up): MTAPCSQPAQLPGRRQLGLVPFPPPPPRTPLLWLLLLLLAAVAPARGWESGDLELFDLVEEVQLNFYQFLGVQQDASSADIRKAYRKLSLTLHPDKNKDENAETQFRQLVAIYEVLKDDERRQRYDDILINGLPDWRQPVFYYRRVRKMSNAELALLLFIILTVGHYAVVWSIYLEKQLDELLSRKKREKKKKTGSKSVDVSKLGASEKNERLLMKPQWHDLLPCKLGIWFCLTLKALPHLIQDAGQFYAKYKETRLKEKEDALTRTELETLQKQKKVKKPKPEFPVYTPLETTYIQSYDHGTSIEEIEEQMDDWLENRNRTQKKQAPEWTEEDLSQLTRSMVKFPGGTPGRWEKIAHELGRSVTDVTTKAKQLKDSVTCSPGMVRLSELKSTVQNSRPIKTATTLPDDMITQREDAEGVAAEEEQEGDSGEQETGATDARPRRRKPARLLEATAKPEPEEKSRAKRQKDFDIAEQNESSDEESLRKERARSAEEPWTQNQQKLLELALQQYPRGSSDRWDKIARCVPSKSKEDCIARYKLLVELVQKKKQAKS
inactive: [1] 0.016 | [2] -0.053 | [3] 0.013 | [4] 0.06 | [5] -0.059 | [6] 0.056 | [7] -0.257 | [8] 0.038 | [9] -0.104 | [10] 0.041

CSTF2 (UniProt P33240)
Chain of UniProt P33240 (P33240 whole entry, looked up): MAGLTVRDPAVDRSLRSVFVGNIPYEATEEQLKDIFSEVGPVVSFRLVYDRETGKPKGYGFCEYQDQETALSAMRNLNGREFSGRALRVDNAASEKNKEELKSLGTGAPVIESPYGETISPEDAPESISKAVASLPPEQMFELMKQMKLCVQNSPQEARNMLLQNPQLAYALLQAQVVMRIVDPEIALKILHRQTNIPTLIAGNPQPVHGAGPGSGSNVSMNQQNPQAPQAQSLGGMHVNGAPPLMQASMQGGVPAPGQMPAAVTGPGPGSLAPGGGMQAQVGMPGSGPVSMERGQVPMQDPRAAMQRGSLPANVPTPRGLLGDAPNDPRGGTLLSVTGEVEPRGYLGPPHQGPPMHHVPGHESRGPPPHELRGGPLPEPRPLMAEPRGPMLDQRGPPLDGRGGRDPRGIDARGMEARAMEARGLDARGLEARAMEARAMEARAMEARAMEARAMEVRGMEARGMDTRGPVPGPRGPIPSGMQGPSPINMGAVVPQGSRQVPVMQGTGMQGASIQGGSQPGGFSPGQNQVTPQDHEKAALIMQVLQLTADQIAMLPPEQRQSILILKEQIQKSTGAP
inactive: [1] -0.023 | [2] 0.011 | [3] 0.014 | [4] -0.016 | [5] 0.024 | [6] -0.009 | [7] -0.099 | [8] 0.03 | [9] 0.011 | [10] 0.008

DENND6A (UniProt Q8IWF6)
Chain of UniProt Q8IWF6 (Q8IWF6 whole entry, looked up): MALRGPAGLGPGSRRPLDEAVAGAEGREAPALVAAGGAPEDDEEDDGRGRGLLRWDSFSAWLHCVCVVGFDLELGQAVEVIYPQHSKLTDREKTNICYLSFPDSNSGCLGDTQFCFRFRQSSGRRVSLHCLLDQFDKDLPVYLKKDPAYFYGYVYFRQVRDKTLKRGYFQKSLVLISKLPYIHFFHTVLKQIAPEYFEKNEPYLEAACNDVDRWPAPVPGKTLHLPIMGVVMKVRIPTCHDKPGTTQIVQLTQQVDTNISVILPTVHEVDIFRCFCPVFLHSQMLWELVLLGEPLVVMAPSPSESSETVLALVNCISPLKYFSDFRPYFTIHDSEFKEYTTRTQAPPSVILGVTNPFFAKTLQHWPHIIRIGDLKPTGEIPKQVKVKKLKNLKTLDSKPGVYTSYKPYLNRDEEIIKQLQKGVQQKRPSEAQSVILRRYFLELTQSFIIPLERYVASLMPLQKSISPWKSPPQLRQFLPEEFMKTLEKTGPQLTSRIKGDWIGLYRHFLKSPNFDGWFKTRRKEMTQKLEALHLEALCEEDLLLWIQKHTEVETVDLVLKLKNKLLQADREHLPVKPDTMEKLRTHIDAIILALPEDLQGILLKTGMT
inactive: [1] -0.009 | [2] -0.072 | [3] -0.006 | [4] 0.007 | [5] 0.103 | [6] 0.007 | [7] -0.134 | [8] 0.059 | [9] -0.024 | [10] 0.047

CMPK2 (UniProt Q5EBM0)
inactive: [1] -0.046 | [2] 0.005 | [3] 0.018 | [4] 0.027 | [5] -0.006 | [6] 0.01 | [7] 0.028 | [8] -0.026 | [9] 0.018 | [10] -0.022

CLASP2 isoform 3 (UniProt O75122)
inactive: [1] -0.151 | [2] -0.103 | [3] 0.007 | [4] -0.051 | [5] -0.003 | [6] 0.035 | [7] -0.008 | [8] 0.032 | [9] 0 | [10] -0.007

COG2 (UniProt Q14746)
inactive: [1] -0.032 | [2] -0.114 | [3] -0.009 | [4] 0.05 | [5] 0.028 | [6] -0.009 | [7] 0.052 | [8] 0.021 | [9] -0.022 | [10] -0.039

DAZAP1 (UniProt Q96EP5)
inactive: [1] -0.027 | [2] 0.042 | [3] -0.026 | [4] -0.039 | [5] 0.058 | [6] -0.018 | [7] -0.045 | [8] 0.009 | [9] -0.004 | [10] 0.034

COL6A5 (UniProt A8TX70)
inactive: [1] -0.544 | [2] 0.029 | [3] -0.048 | [4] -0.111 | [5] 0.256 | [6] -0.088 | [7] 0.1 | [8] -0.038 | [9] 0.07 | [10] -0.034

DNAAF5 (UniProt Q86Y56)
inactive: [1] 0.024 | [2] -0.155 | [3] -0.011 | [4] -0.009 | [5] -0.011 | [6] 0.073 | [7] 0.101 | [8] 0.038 | [9] 0.012 | [10] -0.018

CMIP (UniProt Q8IY22)
inactive: [1] 0.002 | [2] -0.161 | [3] 0.001 | [4] 0.061 | [5] -0.015 | [6] 0.078 | [7] 0.025 | [8] -0.012 | [9] -0.016 | [10] 0.007

CNOT6L (UniProt Q96LI5)
inactive: [1] -0.091 | [2] 0.022 | [3] 0.022 | [4] 0.046 | [5] 0.013 | [6] 0.036 | [7] 0.066 | [8] -0.005 | [9] 0.037 | [10] -0.033

CMSS1 (UniProt Q9BQ75)
Chain of UniProt Q9BQ75 (Q9BQ75 whole entry, looked up): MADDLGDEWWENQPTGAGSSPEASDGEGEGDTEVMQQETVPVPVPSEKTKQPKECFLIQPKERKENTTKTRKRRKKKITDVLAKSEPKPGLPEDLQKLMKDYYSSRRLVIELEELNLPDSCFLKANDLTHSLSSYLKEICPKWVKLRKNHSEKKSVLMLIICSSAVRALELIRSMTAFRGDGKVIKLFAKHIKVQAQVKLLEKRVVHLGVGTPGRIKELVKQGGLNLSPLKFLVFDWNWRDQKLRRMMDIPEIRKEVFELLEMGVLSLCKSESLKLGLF
inactive: [1] 0.013 | [2] -0.036 | [3] -0.02 | [4] -0.009 | [5] -0.032 | [6] 0.015 | [7] 0.024 | [8] 0.02 | [9] 0.004 | [10] 0.025

CLPB isoform 2 (UniProt Q9H078)
inactive: [1] 0.065 | [2] -0.075 | [3] 0.031 | [4] 0.086 | [5] -0.049 | [6] 0.025 | [7] -0.053 | [8] 0.001 | [9] -0.036 | [10] 0.034

CYP24A1 (UniProt Q07973)
Chain of UniProt Q07973 (Q07973 whole entry, looked up): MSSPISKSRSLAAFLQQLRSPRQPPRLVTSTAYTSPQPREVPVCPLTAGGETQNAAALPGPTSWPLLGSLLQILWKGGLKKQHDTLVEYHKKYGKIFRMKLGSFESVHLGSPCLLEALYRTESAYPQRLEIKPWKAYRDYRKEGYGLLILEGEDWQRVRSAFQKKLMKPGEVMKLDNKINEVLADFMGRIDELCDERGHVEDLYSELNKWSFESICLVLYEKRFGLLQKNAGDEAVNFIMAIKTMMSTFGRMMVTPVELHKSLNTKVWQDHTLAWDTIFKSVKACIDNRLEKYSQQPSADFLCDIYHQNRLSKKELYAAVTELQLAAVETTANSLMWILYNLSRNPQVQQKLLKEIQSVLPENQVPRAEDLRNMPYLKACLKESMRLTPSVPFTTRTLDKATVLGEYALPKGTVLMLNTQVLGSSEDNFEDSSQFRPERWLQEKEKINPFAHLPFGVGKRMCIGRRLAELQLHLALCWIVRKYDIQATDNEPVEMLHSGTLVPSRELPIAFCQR
inactive: [1] -0.258 | [2] 0.163 | [3] -0.021 | [4] -0.158 | [5] 0.226 | [6] 0.011 | [7] 0.043 | [8] 0.049 | [9] 0.13 | [10] -0.05

CXorf38 (UniProt Q8TB03)
Chain of UniProt Q8TB03 (Q8TB03 whole entry, looked up): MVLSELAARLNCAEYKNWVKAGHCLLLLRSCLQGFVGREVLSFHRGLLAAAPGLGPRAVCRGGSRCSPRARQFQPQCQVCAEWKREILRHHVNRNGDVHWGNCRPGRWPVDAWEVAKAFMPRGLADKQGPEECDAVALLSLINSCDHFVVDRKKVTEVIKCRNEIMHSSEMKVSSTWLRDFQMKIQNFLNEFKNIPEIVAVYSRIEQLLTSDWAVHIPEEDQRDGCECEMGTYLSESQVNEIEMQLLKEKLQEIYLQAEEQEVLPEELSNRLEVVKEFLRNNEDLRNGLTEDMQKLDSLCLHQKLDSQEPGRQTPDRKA
inactive: [1] 0 | [2] 0.039 | [3] 0.04 | [4] -0.012 | [5] -0.016 | [6] 0.02 | [7] -0.012 | [8] -0.021 | [9] -0.058 | [10] -0.056

DNAJC3 (UniProt Q13217)
Chain of UniProt Q13217 (Q13217 whole entry, looked up): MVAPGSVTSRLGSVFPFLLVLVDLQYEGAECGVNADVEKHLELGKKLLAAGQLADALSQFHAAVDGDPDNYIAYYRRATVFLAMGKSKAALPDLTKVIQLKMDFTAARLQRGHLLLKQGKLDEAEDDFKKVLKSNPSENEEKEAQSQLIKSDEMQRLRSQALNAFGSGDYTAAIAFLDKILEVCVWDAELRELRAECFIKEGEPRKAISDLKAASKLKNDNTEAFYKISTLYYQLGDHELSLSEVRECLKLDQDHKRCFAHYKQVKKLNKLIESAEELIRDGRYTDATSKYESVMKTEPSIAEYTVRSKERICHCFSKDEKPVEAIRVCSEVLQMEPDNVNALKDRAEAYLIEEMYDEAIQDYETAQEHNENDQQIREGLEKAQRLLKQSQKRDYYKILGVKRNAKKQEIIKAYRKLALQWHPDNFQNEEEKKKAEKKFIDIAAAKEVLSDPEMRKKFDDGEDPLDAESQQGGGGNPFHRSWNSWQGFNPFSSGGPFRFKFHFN
inactive: [1] 0.004 | [2] 0.073 | [3] 0.005 | [4] 0.021 | [5] -0.029 | [6] 0.044 | [7] 0.011 | [8] 0 | [9] 0.005 | [10] 0.026

DNM2 (UniProt P50570)
inactive: [1] 0.037 | [2] -0.051 | [3] 0.024 | [4] 0.007 | [5] 0.029 | [6] -0.004 | [7] 0.061 | [8] 0.014 | [9] -0.02 | [10] 0.006

DOK1 (UniProt Q99704)
Chain of UniProt Q99704 (Q99704 whole entry, looked up): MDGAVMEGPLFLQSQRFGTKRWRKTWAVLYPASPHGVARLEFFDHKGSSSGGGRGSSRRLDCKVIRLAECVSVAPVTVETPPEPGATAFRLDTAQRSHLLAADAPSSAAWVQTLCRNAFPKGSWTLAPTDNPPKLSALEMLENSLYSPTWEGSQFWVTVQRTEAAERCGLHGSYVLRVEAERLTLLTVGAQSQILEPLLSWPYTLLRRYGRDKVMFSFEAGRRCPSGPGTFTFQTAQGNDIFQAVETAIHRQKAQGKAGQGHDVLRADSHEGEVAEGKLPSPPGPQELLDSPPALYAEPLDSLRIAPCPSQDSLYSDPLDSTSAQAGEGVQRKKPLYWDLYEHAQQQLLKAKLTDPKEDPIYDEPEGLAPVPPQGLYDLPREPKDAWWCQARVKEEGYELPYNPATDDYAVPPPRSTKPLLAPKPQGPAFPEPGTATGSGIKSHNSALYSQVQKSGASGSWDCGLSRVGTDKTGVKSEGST
inactive: [1] -0.02 | [2] -0.135 | [3] 0.059 | [4] 0.059 | [5] -0.005 | [6] -0.007 | [7] 0.044 | [8] 0.082 | [9] 0.071 | [10] -0.102

CKS1B (UniProt P61024)
inactive: [1] 0.117 | [2] -0.001 | [3] 0.032 | [4] 0.075 | [5] -0.055 | [6] 0.04 | [7] -0.014 | [8] -0.031 | [9] -0.024 | [10] 0.071

DHFR (UniProt P00374)
Chain of UniProt P00374 (P00374 whole entry, looked up): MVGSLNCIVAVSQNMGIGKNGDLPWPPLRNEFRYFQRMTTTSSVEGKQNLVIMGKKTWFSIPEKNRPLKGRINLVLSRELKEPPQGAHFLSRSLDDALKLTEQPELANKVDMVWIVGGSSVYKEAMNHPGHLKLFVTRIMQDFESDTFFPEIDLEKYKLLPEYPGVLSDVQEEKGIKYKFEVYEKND
inactive: [1] 0.03 | [2] -0.111 | [3] -0.001 | [4] 0.039 | [5] -0.023 | [6] 0.01 | [7] 0.141 | [8] 0.017 | [9] -0.192 | [10] 0.028

DICER1 (UniProt Q9UPY3)
inactive: [1] -0.032 | [2] -0.172 | [3] 0.112 | [4] 0.046 | [5] -0.003 | [6] 0.037 | [7] 0.039 | [8] 0.012 | [9] -0.022 | [10] -0.027

CORO7 isoform 3 (UniProt P57737)
Chain of UniProt P57737 (P57737 whole entry, looked up): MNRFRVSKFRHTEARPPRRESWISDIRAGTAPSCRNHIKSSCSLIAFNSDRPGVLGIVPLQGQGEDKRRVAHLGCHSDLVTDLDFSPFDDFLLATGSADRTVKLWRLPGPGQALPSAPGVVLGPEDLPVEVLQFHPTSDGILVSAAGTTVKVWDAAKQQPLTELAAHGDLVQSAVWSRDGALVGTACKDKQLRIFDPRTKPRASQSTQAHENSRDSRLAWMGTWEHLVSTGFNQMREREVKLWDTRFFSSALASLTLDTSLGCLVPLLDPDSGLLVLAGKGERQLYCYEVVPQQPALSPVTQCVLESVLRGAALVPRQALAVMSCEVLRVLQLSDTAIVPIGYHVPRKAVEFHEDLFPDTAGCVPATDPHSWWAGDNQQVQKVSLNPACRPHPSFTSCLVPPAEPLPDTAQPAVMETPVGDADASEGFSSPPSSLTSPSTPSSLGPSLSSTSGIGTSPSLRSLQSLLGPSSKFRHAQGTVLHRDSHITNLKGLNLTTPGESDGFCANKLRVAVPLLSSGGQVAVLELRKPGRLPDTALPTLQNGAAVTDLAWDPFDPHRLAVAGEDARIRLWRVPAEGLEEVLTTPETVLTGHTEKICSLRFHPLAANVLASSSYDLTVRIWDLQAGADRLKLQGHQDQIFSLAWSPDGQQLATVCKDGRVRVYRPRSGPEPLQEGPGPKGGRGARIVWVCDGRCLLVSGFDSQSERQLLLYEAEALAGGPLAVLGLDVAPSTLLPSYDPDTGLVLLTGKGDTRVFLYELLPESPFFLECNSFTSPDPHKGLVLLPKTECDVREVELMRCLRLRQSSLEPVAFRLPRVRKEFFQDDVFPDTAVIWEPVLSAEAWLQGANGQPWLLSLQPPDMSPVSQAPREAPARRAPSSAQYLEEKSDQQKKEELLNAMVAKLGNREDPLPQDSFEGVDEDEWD
inactive: [1] 0.023 | [2] -0.087 | [3] -0.008 | [4] 0.028 | [5] 0.007 | [6] -0.008 | [7] 0.114 | [8] 0.007 | [9] -0.069 | [10] -0.047

COG3 (UniProt Q96JB2)
inactive: [1] -0.023 | [2] -0.09 | [3] 0.042 | [4] -0.016 | [5] -0.041 | [6] -0.013 | [7] -0.045 | [8] 0.032 | [9] -0.018 | [10] -0.026
